TbPYK inhibitor – qHTS of Trypanosoma Brucei Inhibitors; pyruvate kinase (Trypanosoma brucei), Q57TT1; AID 624173, 2012; TbPYK enzyme, Kinase-Glo Plus ATP luminescence, 45 min; Potency, µM (titrated, usually from 76.8 µM), inactives show at the highest dose activity, negative = inhibition, most hits filed as inhibitors; actives 0.12% (n = 410,000); active = well fitted curve in the direction sought with a large enough effect; an effect the other way counts as inactive or inconclusive; also: potency is read from the fitted curve at half-maximal effect; % is scaled to controls: 0 for no effect and ±100 for the full control effect; nearly all actives have a fitted effect of over 50% in size
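ADP (130 uM final) triggers the TbPYK reaction after compound addition; incubation is 45 min at room temperature. Kinase-Glo Plus is then added and luminescence imaged. Normalized data are fitted to concentration-effect curves.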
NS1 function inh – qHTS Assay for Inhibitors of Influenza NS1 Protein Function; actives 0.4% (n = 270,000); Potency, µM (series often up to 46.1 µM), inactives show at the highest dose activity, positive = more growth; also: potency is read from the fitted curve at half-maximal effect; actives are rising curves; nearly all actives have a fitted effect of over 50% in size
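Growth recovery, yeast-based: influenza A NS1 expressed in S. cerevisiae causes slow growth, and suppressors are detected by OD600. The parent strain without NS1 is used as positive control.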
Shiga inhibitor – A qHTS for Small Molecule Inhibitors of Shiga Toxin. Vero cells, Shiga toxin protein synthesis inhibition reporter. inhibition, % at 38.7 µM. actives 9.2% (n = 290,000); in the data active = inhibition mostly above about 28%, no sharp cut-off; inactive = mostly below about 43%; also: 0% is about no effect
LmPK inh – qHTS Assay for Inhibitors of Leishmania Mexicana Pyruvate Kinase (LmPK); actives 0.37% (n = 290,000); AID 1721, 2009; purified LmPK, Kinase-Glo ATP luminescence, 1 h; Potency, µM (doses to about 57.5 µM), for the others: at the highest dose activity change, negative = inhibition, usual class: inhibitors; Q27686; active = well fitted curve in the direction sought with a large enough effect; an effect the other way counts as inactive or inconclusive; also: potency is read from the fitted curve at half-maximal effect; % is scaled to controls: 0 for no effect and ±100 for the full control effect
Target sequence (Q27686 whole entry, looked up): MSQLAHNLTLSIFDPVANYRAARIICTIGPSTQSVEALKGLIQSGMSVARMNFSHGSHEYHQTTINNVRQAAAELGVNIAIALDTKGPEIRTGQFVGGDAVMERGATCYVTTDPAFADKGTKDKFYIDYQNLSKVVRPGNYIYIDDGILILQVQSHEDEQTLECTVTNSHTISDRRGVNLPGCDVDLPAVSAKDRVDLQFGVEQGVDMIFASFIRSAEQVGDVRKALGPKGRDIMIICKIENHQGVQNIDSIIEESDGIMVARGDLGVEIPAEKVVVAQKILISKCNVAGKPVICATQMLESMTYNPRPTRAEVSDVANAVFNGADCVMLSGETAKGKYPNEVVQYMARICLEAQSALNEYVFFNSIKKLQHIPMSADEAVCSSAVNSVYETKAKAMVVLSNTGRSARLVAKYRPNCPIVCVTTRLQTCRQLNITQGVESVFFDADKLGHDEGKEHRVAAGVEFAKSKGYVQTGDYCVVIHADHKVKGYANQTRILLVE
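Purified LmPK (0.1 nM) with 0.5 mM PEP and 0.1 mM ADP in imidazole buffer pH 7.2 with MgCl2/KCl, 1 h at room temperature. ATP formed was read by luciferase luminescence and normalized to no-enzyme and uninhibited controls.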
Cycloheximide cs – Cycloheximide Counterscreen for Small Molecule Inhibitors of Shiga Toxin. cell reporter, cycloheximide protein synthesis inhibition counterscreen. max response, %. actives 12% (n = 300,000); in the data active = max response mostly above about 13%, no sharp cut-off; inactive = mostly below about 14%; also: read at 38.3 µM for the half of the compounds with a filed dose; 0% is about no effect
SARS PLP yeast – qHTS of Yeast-based Assay for SARS-CoV PLP; S. cerevisiae expressing SARS-CoV PLpro, growth rescue; actives 0.19% (n = 330,000); Potency, µM (series often up to 32.9 µM), without a hit: top-dose activity, positive = growth rescue, hits mostly activators; also: potency is read from the fitted curve at half-maximal effect; 0% is about no effect; nearly all actives have a fitted effect of over 55% in size
Numbers without * were called inactive; ? = inconclusive; nt = no result shown; + = active, no number. The sample as a whole holds a higher share of hits than the screen did. Unless noted, calls follow the shape of the full dose curve.

SMILES | TbPYK inhibitor | NS1 function inh | Shiga inhibitor | LmPK inh | Cycloheximide cs | SARS PLP yeast
COc1cccc2sc3ccc(C#CC4(O)CCCCC4)cc3c(=O)c12 | -3% | -87% | 43* | 1% | 39* | -28%
COc1ccccc1N1CCN(C2CCCN(C(=O)CCC(C)=O)C2)CC1 (stereo not drawn) | 0% | -2% | -3 | 2% | -1 | -6%
O=C(CSc1ccc(Cl)cc1)Nc1ccccc1 | -7% | nt | nt | nt | nt | nt
Cc1cc(C)n(S(=O)(=O)c2ccc(Cl)c(Cl)c2Cl)n1 | -19% | -42% | -7 | 1% | -3 | -10%
CN1CCc2c(sc3c2C(=O)NC(c2ccc(OC(=O)c4ccccc4)cc2)N3)C1 (stereo not drawn) | 2% | nt | nt | nt | nt | nt
C=CCNc1oc(COc2ccc(C)cc2)nc1C#N | 1% | -48% | 136* | 6% | 25* | 0%
c1ccc2oc(SCc3nc4ccccc4s3)nc2c1 | -18% | -48% | + | -8% | 43* | nt
COc1cc(/C=N/NC(=O)c2cc(-c3ccccc3)sc2N)cc(OC)c1OC | -2% | 5% | 30 | 4% | 15 | 1%
COc1ccc(N=Cc2cc3c(cc2O)OC(N)=C(C#N)C3c2ccccc2)cc1 (stereo not drawn) | 4% | 21% | -10 | -3% | 11* | ?
Cc1cccc(CNC(=O)c2oc3c(c2C)-c2nn(Cc4ccccc4Cl)cc2CC3)c1 | -3% | nt | nt | nt | nt | nt
CC(C)(O)C(=O)NN(Cc1ccccc1)c1ccccc1 | 3% | 2% | 33* | -3% | 28* | -5%
CCOC(=O)N1CCN(C(=O)c2cc(COc3ccc(Cl)cc3OC)on2)CC1 | 3% | -33% | -6 | -12% | -2 | -9%
O=C(C[n+]1ccccc1)Nc1ccccc1Br | -6% | 15% | 53* | 44% | 24* | 0%
OC(CN1CCCCC1)c1cc(-c2ccccc2)on1 (stereo not drawn) | -5% | nt | nt | nt | nt | nt
CCOCC(=O)Nc1ccc(OCc2ccccc2)cc1 | -8% | -9% | 46* | -15% | 35* | -3%
CCCCCCCCN1C(=O)[C@H](CC(=O)NCc2cccs2)C[C@@]2(C(=O)OC)CCCCC=C12 | -1% | nt | nt | nt | nt | nt
COc1ccc(-c2c3c(=O)n(C)c(=O)n(C)c3c3n2-c2ccccc2NC3c2ccc(O)cc2O)cc1 (stereo not drawn) | -3% | nt | nt | nt | nt | nt
CC(C)OCCCNC(=O)c1ccc(NC(=O)C2CCCO2)cc1 (stereo not drawn) | 2% | 2% | -5 | -3% | 8 | -2%
O=C1c2cccc3cccc(c23)C(=O)N1CCc1ccccc1 | 0% | nt | 95* | -1% | 51* | -2%
CCCCCCCCCC(=O)NC(CN1CCOCC1)[C@H](O)c1ccccc1 (stereo partly drawn) | nt | -35% | nt | nt | nt | nt
Cc1cccc(Nc2nc(CC(=O)O)cs2)c1 | 2% | nt | 105* | -6% | 41* | -11%
COC(=O)[C@@]1(Sc2ccc(C)cc2)CC(=O)N[C@@H]1c1ccc(C(F)(F)F)cc1 | 1% | nt | nt | nt | nt | nt
Cc1ccc(C(=O)NC(=S)NCc2ccccc2)cc1 | 7% | -8% | 45 | -5% | 16* | -6%
CSc1nc(N)nc2c1ncn2CC(=O)Nc1ccc(C)c(C)c1 | 0% | nt | nt | nt | nt | 3%
Cn1ncc(Br)c1C(=O)Nc1ccc(Br)cn1 | -4% | -2% | -2 | 2% | -3 | -5%
SMILES | TbPYK inhibitor | NS1 function inh | Shiga inhibitor | LmPK inh | Cycloheximide cs | SARS PLP yeast
CN(CC(=O)Nc1ccc(Cl)c(C(F)(F)F)c1)C(=O)/C=C/c1ccco1 | -5% | 3% | 37* | -1% | 14 | -19%
O=C(NCCc1ccccc1)c1ccc2nc(-c3ccco3)c(-c3ccco3)nc2c1 | ? | 14µM* | 1 | 7% | -2 | -3%
COc1ccc(C(=O)N2CCCC(CNC(=O)c3ccccc3Cl)C2)o1 (stereo not drawn) | 7% | 3% | 20 | 1% | 18* | 3%
CCC(=O)NCCc1nc2cc(NC(=O)Nc3ccccc3)ccc2n1C | -9% | -3% | 43* | -5% | 23 | 1%
O=C(O)c1ccc(/C=N/Nc2ccc(F)cc2F)cc1 | -16% | nt | 131* | -22% | 40* | -1%
Cc1cccc(-n2cnc3cc([N+](=O)[O-])ccc32)c1 | -20% | -4% | 14 | -5% | 12* | -26%
